According to ChEMBL document CHEMBL5724796, “Tm Shift (DSF) assay results for EUbOPEN Chemogenomics Library” (2024):

What was measured:
Settings in all cases: Compound concentration 20.0 uM
[1] = biological target: Tyrosine-protein kinase ABL1 (Homo sapiens) (UniProt P00519)
[2] = biological target: Bromodomain-containing protein 4 (Homo sapiens) (UniProt O60885)
[3] = biological target: Cyclin-dependent kinase 2 (Homo sapiens) (UniProt P24941)
[4] = biological target: Casein kinase I isoform delta (Homo sapiens) (UniProt P48730)
Sequence of Casein kinase I isoform delta (Homo sapiens) (P48730 whole entry, looked up, canonical isoform): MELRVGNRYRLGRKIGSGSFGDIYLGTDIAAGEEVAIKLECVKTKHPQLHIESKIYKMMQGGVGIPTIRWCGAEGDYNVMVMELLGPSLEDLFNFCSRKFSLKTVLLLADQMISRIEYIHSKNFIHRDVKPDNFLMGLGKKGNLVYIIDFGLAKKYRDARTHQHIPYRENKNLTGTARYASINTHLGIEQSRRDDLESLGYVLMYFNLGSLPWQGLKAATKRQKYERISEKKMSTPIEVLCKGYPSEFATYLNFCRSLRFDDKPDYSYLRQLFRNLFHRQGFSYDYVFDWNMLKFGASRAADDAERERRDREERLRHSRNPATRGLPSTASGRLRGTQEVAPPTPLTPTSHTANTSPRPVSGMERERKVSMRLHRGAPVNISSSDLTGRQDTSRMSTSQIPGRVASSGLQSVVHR

[5] = biological target: Glycogen synthase kinase-3 beta (Homo sapiens) (UniProt P49841)
Sequence of Glycogen synthase kinase-3 beta (Homo sapiens) (P49841 whole entry, looked up): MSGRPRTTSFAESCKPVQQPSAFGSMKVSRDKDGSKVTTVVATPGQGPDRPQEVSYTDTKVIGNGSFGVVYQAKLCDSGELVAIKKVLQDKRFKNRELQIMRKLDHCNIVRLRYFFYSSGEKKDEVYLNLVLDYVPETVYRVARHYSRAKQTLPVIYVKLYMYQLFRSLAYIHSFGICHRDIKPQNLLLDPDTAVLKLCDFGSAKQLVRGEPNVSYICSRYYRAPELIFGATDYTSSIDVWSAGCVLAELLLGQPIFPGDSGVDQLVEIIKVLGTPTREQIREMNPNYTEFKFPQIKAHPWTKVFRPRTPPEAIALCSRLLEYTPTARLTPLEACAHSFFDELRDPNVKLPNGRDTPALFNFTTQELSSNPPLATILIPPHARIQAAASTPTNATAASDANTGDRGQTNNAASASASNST

[6] = biological target: Mitogen-activated protein kinase 1 (Homo sapiens) (UniProt P28482)
Sequence of Mitogen-activated protein kinase 1 (Homo sapiens) (P28482 whole entry): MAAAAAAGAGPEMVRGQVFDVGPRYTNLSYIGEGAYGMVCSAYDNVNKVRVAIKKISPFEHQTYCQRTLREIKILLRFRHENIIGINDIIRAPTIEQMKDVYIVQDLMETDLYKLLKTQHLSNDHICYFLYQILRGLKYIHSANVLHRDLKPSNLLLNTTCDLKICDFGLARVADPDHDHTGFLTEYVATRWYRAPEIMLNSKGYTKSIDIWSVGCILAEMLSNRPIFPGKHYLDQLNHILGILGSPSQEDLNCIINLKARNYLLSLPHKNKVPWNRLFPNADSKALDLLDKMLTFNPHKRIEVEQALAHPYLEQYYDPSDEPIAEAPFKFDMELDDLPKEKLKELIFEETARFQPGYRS

[7] = biological target: T1, Aurora kinase A (Homo sapiens) (UniProt O14965)
T1 sequence (whole entry): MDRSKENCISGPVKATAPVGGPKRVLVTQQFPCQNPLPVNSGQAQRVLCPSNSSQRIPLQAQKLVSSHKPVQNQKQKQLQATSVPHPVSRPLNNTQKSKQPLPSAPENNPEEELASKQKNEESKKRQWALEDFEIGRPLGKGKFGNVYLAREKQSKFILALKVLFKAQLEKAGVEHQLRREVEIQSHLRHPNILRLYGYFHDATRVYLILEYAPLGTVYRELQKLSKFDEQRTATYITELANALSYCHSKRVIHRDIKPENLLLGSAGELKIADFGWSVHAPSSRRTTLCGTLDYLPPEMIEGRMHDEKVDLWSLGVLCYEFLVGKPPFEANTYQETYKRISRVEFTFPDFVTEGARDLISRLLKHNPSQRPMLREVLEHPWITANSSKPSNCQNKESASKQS

[8] = biological target: T2, Transcription intermediary factor 1-alpha (Homo sapiens) (UniProt O15164)
T2 sequence (whole entry): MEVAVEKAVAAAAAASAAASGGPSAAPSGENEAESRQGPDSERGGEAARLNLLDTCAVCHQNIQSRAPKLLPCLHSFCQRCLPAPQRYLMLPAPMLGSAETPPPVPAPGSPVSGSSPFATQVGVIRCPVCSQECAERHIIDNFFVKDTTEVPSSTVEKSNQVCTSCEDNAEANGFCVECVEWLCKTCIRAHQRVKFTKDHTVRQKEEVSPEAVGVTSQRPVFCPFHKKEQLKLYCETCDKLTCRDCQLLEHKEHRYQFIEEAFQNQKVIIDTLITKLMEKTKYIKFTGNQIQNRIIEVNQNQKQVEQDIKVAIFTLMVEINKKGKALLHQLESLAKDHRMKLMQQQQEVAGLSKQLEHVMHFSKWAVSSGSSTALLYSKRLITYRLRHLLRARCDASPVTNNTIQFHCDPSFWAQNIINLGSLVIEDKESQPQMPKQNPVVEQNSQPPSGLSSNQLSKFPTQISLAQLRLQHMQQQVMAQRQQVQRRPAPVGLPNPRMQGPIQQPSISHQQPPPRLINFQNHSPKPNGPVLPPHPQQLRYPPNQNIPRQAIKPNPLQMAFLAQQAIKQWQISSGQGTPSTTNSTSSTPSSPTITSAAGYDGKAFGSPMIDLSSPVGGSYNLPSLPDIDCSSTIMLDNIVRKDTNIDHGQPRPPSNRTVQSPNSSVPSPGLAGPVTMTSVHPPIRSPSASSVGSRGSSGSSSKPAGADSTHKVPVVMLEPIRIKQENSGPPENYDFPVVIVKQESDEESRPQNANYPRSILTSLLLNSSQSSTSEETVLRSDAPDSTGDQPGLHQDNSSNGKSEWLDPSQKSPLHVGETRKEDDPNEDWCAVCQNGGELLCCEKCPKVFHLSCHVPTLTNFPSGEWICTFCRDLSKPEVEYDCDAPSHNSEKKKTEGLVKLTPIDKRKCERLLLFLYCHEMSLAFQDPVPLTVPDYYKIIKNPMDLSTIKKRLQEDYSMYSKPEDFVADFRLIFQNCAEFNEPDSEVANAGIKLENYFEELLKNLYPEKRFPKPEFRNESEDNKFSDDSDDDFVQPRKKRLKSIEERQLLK

Sequence of Tyrosine-protein kinase ABL1 (Homo sapiens) (P00519 whole entry): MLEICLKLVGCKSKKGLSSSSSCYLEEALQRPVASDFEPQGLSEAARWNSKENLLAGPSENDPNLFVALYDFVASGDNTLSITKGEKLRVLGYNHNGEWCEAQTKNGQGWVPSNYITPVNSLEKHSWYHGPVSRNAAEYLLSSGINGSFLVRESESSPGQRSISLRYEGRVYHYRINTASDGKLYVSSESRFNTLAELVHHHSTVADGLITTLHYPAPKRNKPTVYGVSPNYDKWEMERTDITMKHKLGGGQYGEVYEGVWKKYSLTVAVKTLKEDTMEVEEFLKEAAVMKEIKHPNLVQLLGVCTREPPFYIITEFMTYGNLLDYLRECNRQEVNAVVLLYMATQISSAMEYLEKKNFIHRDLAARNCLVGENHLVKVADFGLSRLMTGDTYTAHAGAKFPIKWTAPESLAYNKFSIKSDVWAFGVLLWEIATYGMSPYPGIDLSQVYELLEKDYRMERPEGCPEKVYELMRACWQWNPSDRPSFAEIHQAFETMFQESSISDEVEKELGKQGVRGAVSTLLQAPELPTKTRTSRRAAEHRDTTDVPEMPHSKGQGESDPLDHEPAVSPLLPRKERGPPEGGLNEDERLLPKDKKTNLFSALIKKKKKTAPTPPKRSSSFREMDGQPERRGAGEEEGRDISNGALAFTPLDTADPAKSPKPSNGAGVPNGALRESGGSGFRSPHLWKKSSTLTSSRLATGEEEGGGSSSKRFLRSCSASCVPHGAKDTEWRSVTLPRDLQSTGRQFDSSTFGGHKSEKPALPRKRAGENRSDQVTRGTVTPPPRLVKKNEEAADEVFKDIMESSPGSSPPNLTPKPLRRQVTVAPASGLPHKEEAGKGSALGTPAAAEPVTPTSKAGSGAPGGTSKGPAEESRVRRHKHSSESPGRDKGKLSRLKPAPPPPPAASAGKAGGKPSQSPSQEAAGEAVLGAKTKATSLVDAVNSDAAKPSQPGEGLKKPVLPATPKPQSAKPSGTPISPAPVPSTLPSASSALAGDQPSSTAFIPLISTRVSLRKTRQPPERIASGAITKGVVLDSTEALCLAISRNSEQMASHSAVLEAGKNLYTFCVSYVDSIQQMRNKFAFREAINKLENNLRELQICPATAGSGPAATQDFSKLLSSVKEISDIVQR

Structure (SMILES) | ΔTm [1] [°C] | ΔTm [2] [°C] | ΔTm [3] [°C] | ΔTm [4] [°C] | ΔTm [5] [°C] | ΔTm [6] [°C] | ΔTm [7] [°C] | ΔTm [8] [°C]
COc1nc(Nc2cc(S(C)(=O)=O)ccc2N[C@@H](c2cccc3c2OC(F)(F)O3)c2ncccc2Cl)nc(N2CCNCC2)n1 | -0.96 | -4.95 | -3.51 | -0.34 | 0 | 0 | -5.82 | 0.37
CCOc1ccc(Cc2cc([C@]34OC[C@](CO)(O3)[C@@H](O)[C@H](O)[C@H]4O)ccc2Cl)cc1 | 0.25 | 2.11 | 0.62 | -0.26 | -0.1 | 0.67 | -0.99 | 1.7
Cc1nc(F)ccc1-c1cc(Cn2ccn(C)c2=N)cc(C(=O)NCc2ccc(Cl)c(Cl)c2)c1 | 0.39 | -2.09 | -0.77 | 0.13 | -0.9 | -0.24 | -0.34 | -1.96
CC(C)c1c(-c2ccccc2)[nH]c2c(C#N)cnn2c1=O | 0.72 | -2.81 | 0.4 | -0.22 | -0.15 | 0.17 | -1.64 | -0.06
CC(C)CCn1c(CN2CCN(C(=O)C3CC3)CC2)nc2c1c(=O)n(C)c(=O)n2C | 0.68 | -2.93 | 0.17 | -0.39 | -0.45 | 0.11 | -2.45 | 0.08
CC(=O)N[C@@H](CCCCNC(=O)CSCCNC(=O)CCNC(=O)[C@H](O)C(C)(C)COP(=O)(O)OP(=O)(O)OC[C@H]1O[C@@H](n2cnc3c(N)ncnc32)[C@H](O)[C@@H]1OP(=O)(O)O)C(N)=O | 0.23 | -2 | -0.07 | -0.41 | -0.08 | -0.01 | -0.37 | 1.51
CCOc1ccc(Cc2cc([C@@H]3O[C@H](CO)[C@@H](O)[C@H](O)[C@H]3O)ccc2Cl)cc1 | 0.64 | -1.76 | -0.13 | -0.16 | -0.82 | 0.08 | -2.13 | -0.07
CS(=O)(=O)c1ccc(Oc2cc(F)cc(C#N)c2)c2c1[C@H](O)C(F)(F)C2 | 0.43 | -2.67 | 0.56 | -0.1 | 0.06 | 0.15 | -1.44 | 0.31
O=C(c1cc(Cc2n[nH]c(=O)c3ccccc23)ccc1F)N1CCN(C(=O)C2CC2)CC1 | 0.22 | 15.7 | 0.66 | -0.42 | -4.34 | 0.4 | -2.14 | -1.81
COc1ccc(CC[C@H]2CCC[C@@H](CCc3ccc(OC)cc3)N2C[C@@H](O)CO)cc1 | 0.7 | -3.11 | 0.11 | -0.1 | -0.21 | 0.31 | -2.3 | -0.71
Cc1ccc(C)c(-n2sc3cc(F)ccc3c2=O)c1 | -15.6 | -11.5 | -5.52 | -0.06 | 0 | -16.1 | -1.97 | 0
Oc1nc(-c2ccc(C(F)(F)F)cc2)nc2c1CSCC2 | 0.58 | -2.75 | 0.01 | -0.13 | 0.44 | 0.11 | -2.41 | -0.56
CCn1nc(C2CC2)cc1Nc1nc(C(=O)NC)nc2[nH]c3cc(-c4c(C)noc4C)c(OC)cc3c12 | 0.56 | 8.71 | -0.11 | -0.18 | -1.43 | 0.23 | -2.42 | 0
Cn1ncc(-c2nn(C)c3ncnc(N4CCC4)c23)c1-c1ccc(C(F)(F)F)cc1 | 0.03 | -2.92 | -1.77 | -0.3 | -1.09 | 0.4 | -2.16 | -2.31
Nc1ncnc2c1nc(NCc1ccc(-c3ccccc3)cc1)n2[C@@H]1O[C@H](CO)[C@@H](O)[C@H]1O | 1.36 | -3.1 | 0.21 | -0.22 | -0.69 | 0.28 | -1.41 | -0.53
O=C(NCCCOc1ccc2[nH]c(=O)ccc2c1)N(C1CC1)[C@@H]1CCCC[C@H]1O | 0.31 | -0.85 | -0.14 | -0.05 | -0.66 | 0.1 | -2.39 | 0.02
Cc1cc(C(=O)N2CCN(C3CN(C(=O)c4ccc(-c5ccccc5)cc4)C3)CC2)no1 | 0.78 | -2.08 | -0.01 | 0.33 | 0 | 0.28 | 0 | -0.09
N#Cc1ccc(-c2c3n(c4cccnc24)CCN(C2CC2)C3=O)cc1F | 0.62 | -3.17 | 0.14 | -0.26 | 1.8 | 0.04 | -2.3 | 0.73
C=C(C)[C@@H](CC=C(C)C)C[C@@]12C[C@@H](CC=C(C)C)C(C)(C)[C@@](CC=C(C)C)(C(=O)C(C(=O)c3ccc(O)c(O)c3)=C1O)C2=O | 0.52 | -5.01 | -3.75 | 0.51 | -0.68 | -6.65 | 0.51 | -0.01
CCN(CC)S(=O)(=O)c1cc(Nc2nccc(-c3ccnc(-c4ccc(NC(=O)NC)cc4)c3)n2)ccc1Cl | 15.6 | 0 | 0 | 0.81 | 24.1 | 0 | 0 | 0
CCCn1/c(=N/C(=O)c2cccc(C(N)=O)c2)[nH]c2ccccc21 | 1.41 | -1.51 | 0.06 | 0.95 | -0.17 | -1.41 | -0.08 | -0.27
CCCCCCCCCCCCC/C=C/[C@@H](O)[C@H](CO)NC(=O)CBr | 0.2 | -6.16 | -4.16 | -9.74 | -9.26 | 0.47 | -14.4 | -2.18
